# Source: PMC8222333, “AsCas12a ultra nuclease facilitates the rapid generation of therapeutic cell medicines”
# How the values were obtained:
# Test in all cases: Spec-seq (native PAGE EMSA with sequencing of bound and unbound); 25 mM Tris-HCl pH 7.4, 150 mM KCl, 5 mM MgCl2, 10% glycerol, 1 mM DTT, 40 ng/uL salmon sperm DNA; 400 nM Cas12a, 480 nM crRNA, 50 nM library, 37 C 1 h; native PAGE at room temperature; high values mean tight binding
# Settings in all cases: protein: recombinant
# dAsCas12a S542R = dAsCas12a S542R (Acidaminococcus sp., UniProt U2UMQ6 1-1307, S542R;D908A;E993A;D1235A)
# d-enCas12a = d-enCas12a (Acidaminococcus sp., UniProt U2UMQ6 1-1307, E174R;S542R;K548R;D908A;E993A;D1235A)
# d-enCas12a-Ultra = d-enCas12a-Ultra (Acidaminococcus sp., UniProt U2UMQ6 1-1307, E174R;S542R;K548R;M537R;F870L;D908A;E993A;D1235A)
# 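Further: relative affinity from the bound to unbound sequence frequency ratio in Spec-seq.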
Binder,binding signal (dAsCas12a S542R),binding signal (d-enCas12a),binding signal (d-enCas12a-Ultra)
ACAG (dsDNA) DNA 1: GCTATCTAGTGCTCAGTACGCACTGACAGAGGAAACTTCTGGCAGGACCAGGTCATGAGATCGGAAGAGCACACGTCTGAACTCCAGTCA DNA 2: TGACTGGAGTTCAGACGTGTGCTCTTCCGATCTCATGACCTGGTCCTGCCAGAAGTTTCCTCTGTCAGTGCGTACTGAGCACTAGATAGC RNA: AAUUUCUACUCUUGUAGAUAGGAAACUUCUGGCAGGACC,-8.64 lnKA,-5.79 lnKA,-3.45 lnKA
ACGT (dsDNA) DNA 1: GCTATCTAGTGCTCAGTACGCACTGACGTAGGAAACTTCTGGCAGGACCAGGTCATGAGATCGGAAGAGCACACGTCTGAACTCCAGTCA DNA 2: TGACTGGAGTTCAGACGTGTGCTCTTCCGATCTCATGACCTGGTCCTGCCAGAAGTTTCCTACGTCAGTGCGTACTGAGCACTAGATAGC RNA: AAUUUCUACUCUUGUAGAUAGGAAACUUCUGGCAGGACC,-8.74 lnKA,-5.85 lnKA,-3.49 lnKA
ACCG (dsDNA) DNA 1: GCTATCTAGTGCTCAGTACGCACTGACCGAGGAAACTTCTGGCAGGACCAGGTCATGAGATCGGAAGAGCACACGTCTGAACTCCAGTCA DNA 2: TGACTGGAGTTCAGACGTGTGCTCTTCCGATCTCATGACCTGGTCCTGCCAGAAGTTTCCTCGGTCAGTGCGTACTGAGCACTAGATAGC RNA: AAUUUCUACUCUUGUAGAUAGGAAACUUCUGGCAGGACC,-6.71 lnKA,-4.92 lnKA,-1.45 lnKA
AGAC (dsDNA) DNA 1: GCTATCTAGTGCTCAGTACGCACTGAGACAGGAAACTTCTGGCAGGACCAGGTCATGAGATCGGAAGAGCACACGTCTGAACTCCAGTCA DNA 2: TGACTGGAGTTCAGACGTGTGCTCTTCCGATCTCATGACCTGGTCCTGCCAGAAGTTTCCTGTCTCAGTGCGTACTGAGCACTAGATAGC RNA: AAUUUCUACUCUUGUAGAUAGGAAACUUCUGGCAGGACC,-8.52 lnKA,-5.69 lnKA,-3.24 lnKA
AGAG (dsDNA) DNA 1: GCTATCTAGTGCTCAGTACGCACTGAGAGAGGAAACTTCTGGCAGGACCAGGTCATGAGATCGGAAGAGCACACGTCTGAACTCCAGTCA DNA 2: TGACTGGAGTTCAGACGTGTGCTCTTCCGATCTCATGACCTGGTCCTGCCAGAAGTTTCCTCTCTCAGTGCGTACTGAGCACTAGATAGC RNA: AAUUUCUACUCUUGUAGAUAGGAAACUUCUGGCAGGACC,-8.48 lnKA,-5.79 lnKA,-3.32 lnKA
ACGG (dsDNA) DNA 1: GCTATCTAGTGCTCAGTACGCACTGACGGAGGAAACTTCTGGCAGGACCAGGTCATGAGATCGGAAGAGCACACGTCTGAACTCCAGTCA DNA 2: TGACTGGAGTTCAGACGTGTGCTCTTCCGATCTCATGACCTGGTCCTGCCAGAAGTTTCCTCCGTCAGTGCGTACTGAGCACTAGATAGC RNA: AAUUUCUACUCUUGUAGAUAGGAAACUUCUGGCAGGACC,-8.37 lnKA,-6.05 lnKA,-3.43 lnKA
ACCC (dsDNA) DNA 1: GCTATCTAGTGCTCAGTACGCACTGACCCAGGAAACTTCTGGCAGGACCAGGTCATGAGATCGGAAGAGCACACGTCTGAACTCCAGTCA DNA 2: TGACTGGAGTTCAGACGTGTGCTCTTCCGATCTCATGACCTGGTCCTGCCAGAAGTTTCCTGGGTCAGTGCGTACTGAGCACTAGATAGC RNA: AAUUUCUACUCUUGUAGAUAGGAAACUUCUGGCAGGACC,-5.2 lnKA,-2.44 lnKA,-0.482 lnKA
AGAT (dsDNA) DNA 1: GCTATCTAGTGCTCAGTACGCACTGAGATAGGAAACTTCTGGCAGGACCAGGTCATGAGATCGGAAGAGCACACGTCTGAACTCCAGTCA DNA 2: TGACTGGAGTTCAGACGTGTGCTCTTCCGATCTCATGACCTGGTCCTGCCAGAAGTTTCCTATCTCAGTGCGTACTGAGCACTAGATAGC RNA: AAUUUCUACUCUUGUAGAUAGGAAACUUCUGGCAGGACC,-8.54 lnKA,-5.75 lnKA,-3.47 lnKA
ACGA (dsDNA) DNA 1: GCTATCTAGTGCTCAGTACGCACTGACGAAGGAAACTTCTGGCAGGACCAGGTCATGAGATCGGAAGAGCACACGTCTGAACTCCAGTCA DNA 2: TGACTGGAGTTCAGACGTGTGCTCTTCCGATCTCATGACCTGGTCCTGCCAGAAGTTTCCTTCGTCAGTGCGTACTGAGCACTAGATAGC RNA: AAUUUCUACUCUUGUAGAUAGGAAACUUCUGGCAGGACC,-8.68 lnKA,-5.84 lnKA,-3.39 lnKA
